# Paper PMC7862700, “An all-to-all approach to the identification of sequence-specific readers for epigenetic DNA modifications on cytosine”
# What was measured:
# Assay in all cases: DAPPL (digital affinity profiling via proximity ligation, sequencing); 10 mM Tris-HCl pH 7.5, 50 mM NaCl, 1 mM DTT, 4% glycerol, room temperature, 30 min; GST-TFs on glutathione beads, 16-mer random dsDNA library, 0.1% formaldehyde crosslink after washing; high values mean tight binding
# FLI1 = biological target: T1, FLI1 (Homo sapiens, UniProt Q01543 1-452); conditions: protein: recombinant; tags: N-terminal GST; dsDNA, one strand shown
# T1 sequence: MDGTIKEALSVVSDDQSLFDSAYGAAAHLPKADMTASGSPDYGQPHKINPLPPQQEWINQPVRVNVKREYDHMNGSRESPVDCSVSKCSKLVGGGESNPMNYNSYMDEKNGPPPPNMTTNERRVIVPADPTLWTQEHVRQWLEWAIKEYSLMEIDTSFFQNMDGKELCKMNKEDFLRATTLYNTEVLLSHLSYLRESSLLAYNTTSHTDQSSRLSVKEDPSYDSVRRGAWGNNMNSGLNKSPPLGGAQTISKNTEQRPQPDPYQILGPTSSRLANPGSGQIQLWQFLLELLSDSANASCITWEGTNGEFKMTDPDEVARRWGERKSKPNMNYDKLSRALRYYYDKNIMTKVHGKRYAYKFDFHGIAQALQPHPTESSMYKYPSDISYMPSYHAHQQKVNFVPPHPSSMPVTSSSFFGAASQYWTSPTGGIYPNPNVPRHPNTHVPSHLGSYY
# Procedure, shortened: (§1)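 GST fusions of human transcription factors were expressed in yeast and captured with glutathione beads. Once given DNA barcodes and pooled alongside a tag-only sample, they were incubated for 30 min at room temperature with 200 nmole of a random double-stranded 16-mer DNA library in Tris/NaCl/DTT/glycerol buffer, then washed, crosslinked (0.1% formaldehyde), proximity-ligated, PCR-amplified and sequenced on an Illumina NextSeq500. The binding signal of each hexamer is its read frequency for a factor divided by its frequency for the tag-only sample.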
# ELK1 = biological target: T2, ELK1 (Homo sapiens, UniProt P19419 1-428); conditions: protein: recombinant; tags: N-terminal GST; dsDNA, one strand shown
# T2 sequence: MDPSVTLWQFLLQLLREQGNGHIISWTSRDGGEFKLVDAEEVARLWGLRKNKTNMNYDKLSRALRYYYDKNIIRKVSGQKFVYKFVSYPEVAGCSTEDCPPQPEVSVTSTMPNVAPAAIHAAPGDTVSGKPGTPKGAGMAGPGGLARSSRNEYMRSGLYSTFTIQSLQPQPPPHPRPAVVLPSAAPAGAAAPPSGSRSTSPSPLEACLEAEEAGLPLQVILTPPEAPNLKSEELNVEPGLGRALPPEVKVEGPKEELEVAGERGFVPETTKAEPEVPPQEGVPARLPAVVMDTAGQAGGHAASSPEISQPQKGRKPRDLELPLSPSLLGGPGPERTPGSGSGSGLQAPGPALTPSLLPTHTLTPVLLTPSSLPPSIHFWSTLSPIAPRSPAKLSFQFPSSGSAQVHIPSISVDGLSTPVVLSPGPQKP
# Procedure, shortened: as §1
# GABPA = biological target: T3, GABPA (Homo sapiens, UniProt Q06546 1-454); conditions: protein: recombinant; tags: N-terminal GST; dsDNA, one strand shown
# T3 sequence: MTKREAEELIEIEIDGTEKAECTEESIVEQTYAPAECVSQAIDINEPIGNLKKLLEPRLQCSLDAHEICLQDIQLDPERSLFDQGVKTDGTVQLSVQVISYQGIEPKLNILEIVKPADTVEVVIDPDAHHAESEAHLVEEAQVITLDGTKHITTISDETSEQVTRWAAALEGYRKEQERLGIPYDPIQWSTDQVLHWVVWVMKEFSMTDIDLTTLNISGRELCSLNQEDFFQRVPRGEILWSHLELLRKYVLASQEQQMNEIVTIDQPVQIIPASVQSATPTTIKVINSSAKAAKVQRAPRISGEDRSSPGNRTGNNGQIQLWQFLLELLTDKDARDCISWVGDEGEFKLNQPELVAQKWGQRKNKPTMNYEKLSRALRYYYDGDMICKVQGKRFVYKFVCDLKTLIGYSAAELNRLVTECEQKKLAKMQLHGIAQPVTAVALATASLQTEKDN
# Procedure, shortened: as §1
# ERG = biological target: T4, ERG (Homo sapiens, UniProt P11308 1-479); conditions: protein: recombinant; tags: N-terminal GST; dsDNA, one strand shown
# T4 sequence: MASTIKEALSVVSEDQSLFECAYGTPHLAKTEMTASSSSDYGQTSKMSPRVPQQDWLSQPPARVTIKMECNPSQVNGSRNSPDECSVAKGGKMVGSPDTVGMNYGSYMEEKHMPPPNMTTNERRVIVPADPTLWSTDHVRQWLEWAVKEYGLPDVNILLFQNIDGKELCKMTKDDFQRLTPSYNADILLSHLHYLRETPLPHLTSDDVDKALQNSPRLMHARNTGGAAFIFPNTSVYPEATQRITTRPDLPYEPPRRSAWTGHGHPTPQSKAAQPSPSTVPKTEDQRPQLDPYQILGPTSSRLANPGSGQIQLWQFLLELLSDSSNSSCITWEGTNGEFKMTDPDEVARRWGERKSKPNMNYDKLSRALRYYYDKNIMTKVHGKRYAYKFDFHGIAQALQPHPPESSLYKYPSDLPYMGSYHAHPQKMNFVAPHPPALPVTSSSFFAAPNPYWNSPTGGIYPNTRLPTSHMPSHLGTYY
# Procedure, shortened: as §1
# ELF1 = ELF1 (Homo sapiens, UniProt P32519 1-619); conditions: protein: recombinant; tags: N-terminal GST; dsDNA, one strand shown
# Chain of ELF1 (P32519 whole entry): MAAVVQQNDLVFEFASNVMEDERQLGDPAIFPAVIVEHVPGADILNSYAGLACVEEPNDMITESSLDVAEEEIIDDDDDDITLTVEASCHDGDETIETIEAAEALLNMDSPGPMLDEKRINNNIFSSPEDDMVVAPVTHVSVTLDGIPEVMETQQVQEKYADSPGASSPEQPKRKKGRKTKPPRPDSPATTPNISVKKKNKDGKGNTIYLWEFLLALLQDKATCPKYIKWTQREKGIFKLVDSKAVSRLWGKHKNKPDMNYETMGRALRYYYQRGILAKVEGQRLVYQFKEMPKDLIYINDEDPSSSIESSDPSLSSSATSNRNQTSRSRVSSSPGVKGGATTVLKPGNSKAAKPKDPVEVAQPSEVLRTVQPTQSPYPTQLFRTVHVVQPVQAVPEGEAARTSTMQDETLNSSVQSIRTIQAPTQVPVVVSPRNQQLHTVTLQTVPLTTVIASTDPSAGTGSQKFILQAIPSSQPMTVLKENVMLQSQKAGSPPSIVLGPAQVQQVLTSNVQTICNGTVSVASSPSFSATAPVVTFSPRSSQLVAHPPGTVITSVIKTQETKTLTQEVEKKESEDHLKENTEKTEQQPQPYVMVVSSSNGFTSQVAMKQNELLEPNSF
# Procedure, shortened: as §1
# EHF = biological target: T5, EHF (Homo sapiens, UniProt Q9NZC4 1-300); conditions: protein: recombinant; tags: N-terminal GST; dsDNA, one strand shown
# T5 sequence: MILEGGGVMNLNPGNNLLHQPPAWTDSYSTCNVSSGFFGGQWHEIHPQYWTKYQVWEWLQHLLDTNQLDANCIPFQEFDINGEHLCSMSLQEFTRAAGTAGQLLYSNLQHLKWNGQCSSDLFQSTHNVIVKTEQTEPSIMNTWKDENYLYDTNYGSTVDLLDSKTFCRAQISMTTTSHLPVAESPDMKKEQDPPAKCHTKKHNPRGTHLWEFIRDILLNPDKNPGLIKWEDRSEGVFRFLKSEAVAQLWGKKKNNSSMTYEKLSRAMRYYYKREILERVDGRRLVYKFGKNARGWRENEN
# Procedure, shortened: as §1
# SPI1 = SPI1 (Homo sapiens, UniProt P17947 1-270); conditions: protein: recombinant; tags: N-terminal GST; dsDNA, one strand shown
# Procedure, shortened: as §1
# SPIB = SPIB (Homo sapiens, UniProt Q01892 1-262); conditions: protein: recombinant; tags: N-terminal GST; dsDNA, one strand shown
# Chain of SPIB (Q01892 whole entry): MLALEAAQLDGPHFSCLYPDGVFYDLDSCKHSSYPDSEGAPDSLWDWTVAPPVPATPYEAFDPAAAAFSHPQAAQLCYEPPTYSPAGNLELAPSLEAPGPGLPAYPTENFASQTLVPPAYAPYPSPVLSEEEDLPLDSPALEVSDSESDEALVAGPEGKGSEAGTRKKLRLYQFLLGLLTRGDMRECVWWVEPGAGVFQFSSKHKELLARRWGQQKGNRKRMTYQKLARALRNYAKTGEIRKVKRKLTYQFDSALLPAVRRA
# Procedure, shortened: as §1
# ELK3 = biological target: T6, ELK3 (Homo sapiens, UniProt P41970 1-407); conditions: protein: recombinant; tags: N-terminal GST; dsDNA, one strand shown
# T6 sequence: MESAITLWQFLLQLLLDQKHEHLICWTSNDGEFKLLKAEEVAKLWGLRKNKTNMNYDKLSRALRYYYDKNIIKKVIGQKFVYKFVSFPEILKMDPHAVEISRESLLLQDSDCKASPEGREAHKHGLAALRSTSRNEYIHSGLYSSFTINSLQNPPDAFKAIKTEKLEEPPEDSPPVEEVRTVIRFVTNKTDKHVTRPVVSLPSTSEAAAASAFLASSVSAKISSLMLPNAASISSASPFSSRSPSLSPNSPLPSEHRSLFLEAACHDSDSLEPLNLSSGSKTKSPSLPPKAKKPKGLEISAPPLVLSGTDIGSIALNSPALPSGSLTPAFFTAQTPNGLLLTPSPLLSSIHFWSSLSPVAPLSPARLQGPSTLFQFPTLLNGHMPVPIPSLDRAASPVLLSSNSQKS
# Procedure, shortened: as §1
# FEV = biological target: T7, FEV (Homo sapiens, UniProt Q99581 1-238); conditions: protein: recombinant; tags: N-terminal GST; dsDNA, one strand shown
# T7 sequence: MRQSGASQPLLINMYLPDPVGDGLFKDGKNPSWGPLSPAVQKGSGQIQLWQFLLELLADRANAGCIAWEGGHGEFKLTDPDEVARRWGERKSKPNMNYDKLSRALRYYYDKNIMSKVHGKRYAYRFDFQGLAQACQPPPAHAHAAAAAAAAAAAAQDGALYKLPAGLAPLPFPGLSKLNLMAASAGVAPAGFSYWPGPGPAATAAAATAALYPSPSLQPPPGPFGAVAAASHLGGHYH
# Procedure, shortened: as §1
# ETV5 = ETV5 (Homo sapiens, UniProt P41161 1-510); conditions: protein: recombinant; tags: N-terminal GST; dsDNA, one strand shown
# Chain of ETV5 (P41161 whole entry): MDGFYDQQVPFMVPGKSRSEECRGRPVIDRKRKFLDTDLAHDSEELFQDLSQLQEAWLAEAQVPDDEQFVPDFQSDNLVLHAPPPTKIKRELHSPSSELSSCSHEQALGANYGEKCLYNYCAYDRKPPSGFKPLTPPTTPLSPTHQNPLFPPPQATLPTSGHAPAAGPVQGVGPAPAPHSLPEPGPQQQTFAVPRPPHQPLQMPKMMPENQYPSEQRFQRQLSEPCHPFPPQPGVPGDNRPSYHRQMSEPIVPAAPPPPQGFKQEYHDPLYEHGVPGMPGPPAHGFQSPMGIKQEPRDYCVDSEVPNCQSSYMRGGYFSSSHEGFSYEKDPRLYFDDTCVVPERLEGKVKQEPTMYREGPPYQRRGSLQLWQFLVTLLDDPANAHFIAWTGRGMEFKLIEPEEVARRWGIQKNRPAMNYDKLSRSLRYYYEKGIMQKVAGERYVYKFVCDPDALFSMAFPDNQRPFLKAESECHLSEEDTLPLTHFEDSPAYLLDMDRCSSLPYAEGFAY
# Procedure, shortened: as §1
# HSF1 = HSF1 (Homo sapiens, UniProt Q00613 1-529); conditions: protein: recombinant; tags: N-terminal GST; chain copies: 3; dsDNA, one strand shown
# Chain of HSF1 (Q00613 whole entry): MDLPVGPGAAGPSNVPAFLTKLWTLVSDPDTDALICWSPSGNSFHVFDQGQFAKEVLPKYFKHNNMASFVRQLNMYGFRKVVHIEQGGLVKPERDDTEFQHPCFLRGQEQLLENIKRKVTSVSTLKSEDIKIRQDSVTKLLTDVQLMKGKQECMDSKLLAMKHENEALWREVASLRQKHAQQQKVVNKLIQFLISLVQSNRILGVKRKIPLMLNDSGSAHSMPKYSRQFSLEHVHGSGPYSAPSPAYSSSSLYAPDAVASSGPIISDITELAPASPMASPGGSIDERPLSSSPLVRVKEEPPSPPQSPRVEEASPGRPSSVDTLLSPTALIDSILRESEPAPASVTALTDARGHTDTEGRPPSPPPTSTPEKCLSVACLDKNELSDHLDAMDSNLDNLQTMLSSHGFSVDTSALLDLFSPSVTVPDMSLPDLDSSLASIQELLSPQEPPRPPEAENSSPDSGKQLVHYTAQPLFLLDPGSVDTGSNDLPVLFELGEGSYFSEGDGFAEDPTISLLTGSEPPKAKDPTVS
# Procedure, shortened: as §1
# SPIC = biological target: T8, SPIC (Homo sapiens, UniProt Q8N5J4 1-248); conditions: protein: recombinant; tags: N-terminal GST; dsDNA, one strand shown
# T8 sequence: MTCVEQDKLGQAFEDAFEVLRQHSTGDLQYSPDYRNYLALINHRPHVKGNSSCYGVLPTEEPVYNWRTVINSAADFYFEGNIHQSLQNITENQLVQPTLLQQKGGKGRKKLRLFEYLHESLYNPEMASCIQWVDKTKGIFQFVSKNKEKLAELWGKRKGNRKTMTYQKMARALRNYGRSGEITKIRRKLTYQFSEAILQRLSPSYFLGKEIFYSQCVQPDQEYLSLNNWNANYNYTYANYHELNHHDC
# Procedure, shortened: as §1
# ELF4 = ELF4 (Homo sapiens, UniProt Q99607 1-663); conditions: protein: recombinant; tags: N-terminal GST; dsDNA, one strand shown
# Chain of ELF4 (Q99607 whole entry): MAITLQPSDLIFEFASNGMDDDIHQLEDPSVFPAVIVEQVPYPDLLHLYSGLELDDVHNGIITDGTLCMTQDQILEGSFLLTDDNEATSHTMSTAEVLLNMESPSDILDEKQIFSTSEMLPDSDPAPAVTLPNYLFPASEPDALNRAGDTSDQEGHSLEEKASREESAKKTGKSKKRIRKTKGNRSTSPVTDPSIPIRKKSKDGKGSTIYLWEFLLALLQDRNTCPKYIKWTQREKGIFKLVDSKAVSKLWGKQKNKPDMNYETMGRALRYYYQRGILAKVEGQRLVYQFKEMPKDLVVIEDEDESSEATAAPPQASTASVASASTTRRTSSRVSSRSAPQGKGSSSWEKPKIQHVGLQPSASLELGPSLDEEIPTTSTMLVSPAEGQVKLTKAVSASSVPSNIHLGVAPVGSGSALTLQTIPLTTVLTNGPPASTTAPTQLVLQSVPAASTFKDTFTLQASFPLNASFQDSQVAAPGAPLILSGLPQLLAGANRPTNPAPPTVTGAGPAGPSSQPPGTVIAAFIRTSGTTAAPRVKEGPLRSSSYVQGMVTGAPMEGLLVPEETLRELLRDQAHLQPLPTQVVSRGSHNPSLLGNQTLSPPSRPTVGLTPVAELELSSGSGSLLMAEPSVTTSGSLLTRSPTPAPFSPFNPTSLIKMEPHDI
# Procedure, shortened: as §1
# ELK4 = biological target: T9, ELK4 (Homo sapiens, UniProt P28324-2 1-405); conditions: protein: recombinant; tags: N-terminal GST; dsDNA, one strand shown
# T9 sequence: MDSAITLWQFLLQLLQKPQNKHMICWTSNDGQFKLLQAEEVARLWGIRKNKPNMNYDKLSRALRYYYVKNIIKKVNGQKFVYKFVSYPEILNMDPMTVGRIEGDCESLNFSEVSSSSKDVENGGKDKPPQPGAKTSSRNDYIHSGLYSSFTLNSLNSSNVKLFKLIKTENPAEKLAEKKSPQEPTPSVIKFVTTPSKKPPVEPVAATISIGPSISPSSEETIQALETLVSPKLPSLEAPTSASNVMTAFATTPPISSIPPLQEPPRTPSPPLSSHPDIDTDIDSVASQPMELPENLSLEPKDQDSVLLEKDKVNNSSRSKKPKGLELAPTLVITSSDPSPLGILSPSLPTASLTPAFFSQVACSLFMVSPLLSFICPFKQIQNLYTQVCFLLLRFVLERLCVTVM
# Procedure, shortened: as §1
# ETV2 = biological target: T10, ETV2 (Homo sapiens, UniProt O00321 1-342); conditions: protein: recombinant; tags: N-terminal GST; dsDNA, one strand shown
# T10 sequence: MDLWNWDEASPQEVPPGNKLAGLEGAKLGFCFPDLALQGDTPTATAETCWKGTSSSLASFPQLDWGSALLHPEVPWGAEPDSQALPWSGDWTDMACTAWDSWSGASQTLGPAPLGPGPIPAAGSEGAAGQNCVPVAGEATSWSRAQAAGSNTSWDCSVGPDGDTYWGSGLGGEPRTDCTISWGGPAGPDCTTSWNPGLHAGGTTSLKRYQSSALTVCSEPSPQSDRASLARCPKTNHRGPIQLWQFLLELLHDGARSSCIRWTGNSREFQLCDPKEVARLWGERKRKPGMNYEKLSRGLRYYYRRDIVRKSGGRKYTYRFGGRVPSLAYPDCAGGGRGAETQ
# Procedure, shortened: as §1
# ELF3 = biological target: T11, ELF3 (Homo sapiens, UniProt P78545 1-371); conditions: protein: recombinant; tags: N-terminal GST; dsDNA, one strand shown
# T11 sequence: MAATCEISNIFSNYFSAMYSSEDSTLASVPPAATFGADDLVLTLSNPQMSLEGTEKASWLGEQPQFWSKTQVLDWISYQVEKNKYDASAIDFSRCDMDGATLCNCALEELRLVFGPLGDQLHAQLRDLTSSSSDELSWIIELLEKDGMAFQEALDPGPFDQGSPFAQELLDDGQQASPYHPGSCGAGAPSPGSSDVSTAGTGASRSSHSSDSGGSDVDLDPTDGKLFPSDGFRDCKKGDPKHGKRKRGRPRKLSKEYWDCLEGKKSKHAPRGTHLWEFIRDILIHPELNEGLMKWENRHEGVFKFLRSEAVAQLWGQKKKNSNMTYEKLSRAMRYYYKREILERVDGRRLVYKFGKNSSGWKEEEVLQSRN
# Procedure, shortened: as §1
# CRX = CRX (Homo sapiens, UniProt O43186 1-299); conditions: protein: recombinant; tags: N-terminal GST; dsDNA, one strand shown
# Chain of CRX (O43186 whole entry): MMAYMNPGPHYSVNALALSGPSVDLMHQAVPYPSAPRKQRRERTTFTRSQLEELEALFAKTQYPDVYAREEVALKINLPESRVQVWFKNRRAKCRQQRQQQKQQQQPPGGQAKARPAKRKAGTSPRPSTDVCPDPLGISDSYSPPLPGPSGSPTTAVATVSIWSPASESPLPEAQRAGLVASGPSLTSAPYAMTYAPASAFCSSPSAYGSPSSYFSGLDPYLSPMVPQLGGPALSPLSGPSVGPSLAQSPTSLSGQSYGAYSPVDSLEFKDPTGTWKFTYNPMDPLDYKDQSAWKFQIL
# Procedure, shortened: as §1
# ETV1 = ETV1 (Homo sapiens, UniProt P50549 1-477); conditions: protein: recombinant; tags: N-terminal GST; dsDNA, one strand shown
# Chain of ETV1 (P50549 whole entry): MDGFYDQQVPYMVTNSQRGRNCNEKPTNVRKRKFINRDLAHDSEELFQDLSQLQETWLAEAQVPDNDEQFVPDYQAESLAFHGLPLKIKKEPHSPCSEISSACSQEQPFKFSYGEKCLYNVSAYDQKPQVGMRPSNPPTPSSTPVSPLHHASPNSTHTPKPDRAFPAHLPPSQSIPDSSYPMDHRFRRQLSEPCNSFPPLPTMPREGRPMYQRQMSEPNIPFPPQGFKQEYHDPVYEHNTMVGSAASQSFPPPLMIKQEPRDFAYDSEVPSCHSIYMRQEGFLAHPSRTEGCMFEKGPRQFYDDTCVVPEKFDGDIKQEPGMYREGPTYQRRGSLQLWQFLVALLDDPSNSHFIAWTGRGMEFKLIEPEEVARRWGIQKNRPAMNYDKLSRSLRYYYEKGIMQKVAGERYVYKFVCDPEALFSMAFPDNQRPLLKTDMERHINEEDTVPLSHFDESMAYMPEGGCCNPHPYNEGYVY
# Procedure, shortened: as §1
sequence,measurement,setting,value
AACCTA,binding signal,FLI1,"1.03 fold enrichment (6-mer frequency, TF over GST control)"
same,binding signal,ELK1,"1.08 fold enrichment (6-mer frequency, TF over GST control)"
same,binding signal,GABPA,"1.1 fold enrichment (6-mer frequency, TF over GST control)"
same,binding signal,ERG,"1.01 fold enrichment (6-mer frequency, TF over GST control)"
same,binding signal,ELF1,"1.1 fold enrichment (6-mer frequency, TF over GST control)"
same,binding signal,EHF,"1.11 fold enrichment (6-mer frequency, TF over GST control)"
same,binding signal,SPI1,"1.08 fold enrichment (6-mer frequency, TF over GST control)"
same,binding signal,SPIB,"1.1 fold enrichment (6-mer frequency, TF over GST control)"
same,binding signal,ELK3,"1.1 fold enrichment (6-mer frequency, TF over GST control)"
same,binding signal,FEV,"1.08 fold enrichment (6-mer frequency, TF over GST control)"
same,binding signal,ETV5,"1.03 fold enrichment (6-mer frequency, TF over GST control)"
same,binding signal,HSF1,"1.18 fold enrichment (6-mer frequency, TF over GST control)"
same,binding signal,SPIC,"1.03 fold enrichment (6-mer frequency, TF over GST control)"
same,binding signal,ELF4,"1.15 fold enrichment (6-mer frequency, TF over GST control)"
same,binding signal,ELK4,"1.07 fold enrichment (6-mer frequency, TF over GST control)"
same,binding signal,ETV2,"1.27 fold enrichment (6-mer frequency, TF over GST control)"
same,binding signal,ELF3,"1.16 fold enrichment (6-mer frequency, TF over GST control)"
same,binding signal,CRX,"1.2 fold enrichment (6-mer frequency, TF over GST control)"
same,binding signal,ETV1,"1.1 fold enrichment (6-mer frequency, TF over GST control)"
